High-throughput results: PubChem BioAssay, National Center for Advancing Translational Sciences (NCATS)
Most compounds without a hit are left out; they make up all but 3.3% or so of the library.
HCV inhibitor: blocks hepatitis C virus. Huh7.5.1 HCVcc-Cre infection, luciferase reporter, 44 h. Potency, µM (top dose mostly 41.8 µM), for the others: at the highest dose activity change, negative = inhibition, usual class: inhibitors. hit rate 3.4% among 340,000. AID 651820; active = well fitted inhibition curve with a large enough effect; inconclusive = small, poorly fitted or top-dose-only effect, or another doubt; inactive = no such curve, though single readings can be large or run the other way
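Cells seeded at 1,000/well and cultured 4 h, then compounds added followed by HCVcc-Cre virus (~0.5 moi). After 44 h further culture, luciferase substrate was added, plates held 15 min at room temperature, and luminescence read for 15 sec.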
Vaccinia Venus: vaccinia inhibition (Venus reporter); hit rate 0.46% among 330,000; Vaccinia virus Venus reporter expression, fluorescence; Potency, µM (doses to about 36.5 µM), inactives show top-dose activity change, negative = inhibition, most hits filed as inhibitors; AID 720580; calls by dose curve; tested in A549 cells; also: nearly all actives have a fitted effect of over 30% in size
VACV mCherry inh: inhibitors of vaccinia virus infection (mCherry reporter signal); Vaccinia virus mCherry reporter infection, fluorescence; Potency, µM (top dose mostly 36.5 µM), for inactives: at the highest dose activity change, negative = inhibition, usual class: inhibitors; hit rate 0.63% among 310,000; AID 720579; calls by dose curve; tested in A549 cells; also: nearly all actives have a fitted effect of over 35% in size
Active calls of the source: *; i = inactive; u = inconclusive; x = no result given; [ ] = another dose, or the depositor's remark. % is scaled to controls: 0 for no effect and ±100 for the full control effect; potency is read from the fitted curve at half-maximal effect.

SMILES	HCV inhibitor	Vaccinia Venus	VACV mCherry inh
CCCc1sc(N/N=C/c2ccccn2)nc1-c1ccc(F)cc1	u	u	11µM*
Cc1nnc(N/N=C\c2ccc(-c3ccccc3[N+](=O)[O-])o2)n1N	-27%	22µM*	u
CCOC(=O)c1c(C)n(C)c2ccc(OCC(O)CN3CCN(C)CC3)cc12 (stereo not drawn)	-9%	-10%	-4%
COc1ccccc1-c1noc(-c2ccc(NCc3ccco3)c([N+](=O)[O-])c2)n1	x	-2%	-4%
COc1ccc(-n2nc(C(=O)NCC(=O)NCc3ccc(F)cc3)c3ccccc3c2=O)cc1OC	13µM*	u	-29%
C=CCNC(=S)Nc1ccc(C)c(S(=O)(=O)N2CCCCC2)c1	2%	-7%	-6%
Cc1cccc(/C=N/Nc2cc(N3CCOCC3)nc(N3CCOCC3)n2)c1	6.3µM*	u	u
COc1cc2c(cc1OC)C(c1ccc(N)cc1)=NNC(=O)C2	x	-23%	-29%
O=C(CCSCc1cnn(-c2ccccc2)c1-n1cccc1)NCc1ccc(Cl)cc1	x	3%	16%
Cc1[nH]c2ccccc2c1SCc1nnc(SCc2ccc(Cl)cc2)n1C	11µM*	-24%	u
CN1CCN(C(c2ccccc2)c2ccccc2)CC1	u	-17%	u
CCc1ccc(-c2cc(C)no2)cc1S(=O)(=O)N1CCN(c2ccc(F)cc2)CC1	5µM*	x	x
CCN1CCN(Cc2ccc(NC(=O)c3cc(NC(=O)c4ccc5n[nH]nc5c4)cc(OC)c3)cc2C(F)(F)F)CC1	-14%	-1%	i
C[N+]1(CC(=O)c2ccc(Cl)c(Cl)c2)CCOCC1	x	-18%	i
COc1ccccc1C1C=C(c2ccc(C(C)C)cc2)Nc2nnnn21 (stereo not drawn)	x	-24%	-2%
Cc1cc(-c2ccc(C)c(S(=O)(=O)N3CCOc4ccc(Cl)cc43)c2)on1	x	-20%	u
O=c1[nH]c(CN2CCN(S(=O)(=O)/C=C/c3ccccc3)CC2)nc2cc(Cl)ccc12	-15%	11µM*	u
NC(=O)COc1ccc2oc(=O)cc(-c3cc4ccccc4o3)c2c1	7%	x	x
CCOC(=O)c1c(CN2CCN(CCO)CC2)n(-c2ccccc2)c2cc(Br)c(O)cc12	u	u	-29%
CCOc1ccc(NC(=O)Cn2c(=O)n(Cc3ccc(C(=O)NCc4ccc5c(c4)OCO5)cc3)c(=O)c3ccccc32)cc1	x	4%	6%
CCOc1cccc(C(=O)NC(=S)Nc2ccc(Cl)cc2C(=O)O)c1	24%	-3%	4%
Cc1nnc(N/N=C/c2ccccc2O)n1N	22%	u	u
Cn1c(SCC(=O)N2CCCC2=O)nc2ccccc2c1=O	7%	-7%	i
O=c1[nH]c(CN2CCN(S(=O)(=O)/C=C/c3ccccc3)CC2)nc2ccccc12	-12%	-11%	i
Cc1ccc(OCc2cc(C(=O)NC(C)Cc3cccc(C)n3)no2)cn1 (stereo not drawn)	u	-9%	-10%
SMILES	HCV inhibitor	Vaccinia Venus	VACV mCherry inh
CC(=O)c1ccc(N2C(=O)N(Cc3ccc(F)cc3)c3ccccc3S2(=O)=O)cc1	x	-12%	-17%
COc1cccc(/C=N/Nc2ccc([N+](=O)[O-])cn2)c1O	1.1µM*	u	1.1µM*
CC(C)OC(=O)CC(=O)CSc1nc2c(c(-c3cccs3)c1C#N)CCC2	10µM*	-17%	i
Cn1nc(CC(=O)NCc2ccc(F)cc2)c2ccccc2c1=O	11µM*	-15%	-14%
CCOc1ccc(CNS(=O)(=O)c2ccc3[nH]c4c(c3c2)CCCC4)cc1OC	x	-18%	-26%
CC1=Nc2cc(C(=O)NCc3ccccc3Cl)ccc2Sc2c(C)ccc(C)c21	x	-27%	u
Cc1oc(-c2ccccc2NC(=O)c2ccccc2)nc1CNC(=O)c1cccc(-n2cccn2)c1	x	14%	-6%
N#CCC(=O)N1CC2(CC(c3cccc(NC(=O)COc4ccc(Cl)cc4)c3)=NO2)C[C@@H]1C(N)=O (stereo partly drawn)	-2%	-3%	i
COc1ccc(NC(=O)CN(C)C(=O)CSC(c2ccccc2)c2ccccc2)cc1	13µM*	x	x
CC(C)c1c(C(=O)N2CCCCC2c2cccnc2)cnn1-c1nccc(-c2cccs2)n1 (stereo not drawn)	x	-20%	u
CCOC(=O)N1CCN(CC(O)COc2ccccc2C(C)C)CC1 (stereo not drawn)	-2%	-28%	x
CCOC(=O)C(C)Sc1nc2c(c(-c3cccs3)c1C#N)CCC2 (stereo not drawn)	u	3%	i
COC(=O)CNC(=O)CNC(=O)c1nn(-c2ccc(OC)c(OC)c2)c(=O)c2ccccc12	6%	x	x
COc1ccc(NC(=O)CCC(=O)NCc2ccco2)c([N+](=O)[O-])c1	7%	x	x
CN(C)S(=O)(=O)c1ccc(Cl)c(C(=O)Nc2cccc([N+](=O)[O-])c2)c1	11µM*	x	x
Cc1ccc(C2C3=C(CC(C)(C)CC3=O)N=C3c4ccccc4C(=O)C32)cc1 (stereo not drawn)	u	-27%	u
CCOc1cc(/C=N/N=C(N)N)ccc1OCc1ccc(Cl)cc1	u	-21%	-1%
CN[C@H]1C[C@@H](N)[C@H](O)[C@@H](O[C@@H]2O[C@H](CO)[C@H](O)[C@@H]3OC4(O[C@H]23)O[C@H](C(N)CO)[C@H](O)[C@H](O)[C@H]4O)[C@@H]1O (stereo partly drawn)	x	-6%	-8%
CC(C)(C)OC(=O)NS(=O)(=O)NOCc1ccccc1	x	1%	-12%
CCN(CC(=O)NCc1cccs1)C(=O)Cc1ccc(C)c(C)c1	0%	x	x
CCN(CC)C(=O)Oc1cc2c(-c3cc4cccc(OC)c4o3)cc(=O)oc2cc1C	6.3µM*	2%	i
CC(=O)c1cccc(NS(=O)(=O)c2ccc(N/C=C\C(=O)c3ccc(C)cc3)cc2)c1	u	u	-9%
O=c1[nH]c2ccccc2c(O)c1SCCO	23%	-22%	i
CSc1nc(Cl)c(Cc2ccc(OCC(C)C)cc2)c(N2CCOCC2)n1	11µM*	x	x
CCN(CC)S(=O)(=O)c1ccc(N2CCCC2)c(NC(=O)C2=NN(c3ccccc3)C(=O)CC2)c1	-25%	x	x
SMILES	HCV inhibitor	Vaccinia Venus	VACV mCherry inh
COc1ccc(C2=NOC(Cn3nc(-c4ccccc4)cc3C(=O)NCc3cccs3)C2)cc1 (stereo not drawn)	u	-17%	-13%
O=C1NC(=S)N/C1=C/c1ccc(-c2c(Br)cc([N+](=O)[O-])cc2Br)o1	8.9µM*	x	x
CSCCC(NC(=O)c1ccco1)C(=O)NC1CCC(C)CC1 (stereo not drawn)	-5%	x	x
COc1cccc(-c2nc(CS(=O)(=O)CC(=O)Nc3ccc(F)cc3F)c(C)o2)c1	11µM*	-7%	-15%
C[C@H](NS(=O)(=O)OCC(Cl)(Cl)Cl)C1CC1c1ccccc1 (stereo partly drawn)	30%[8.37 µM]	u	u
CCOc1ncccc1C(=O)Nc1ccc(C)c(S(=O)(=O)N2CCCCCC2)c1	14µM*	x	x
C=C(Cl)COc1ccc2c(CCC)cc(=O)oc2c1	10µM*	-14%	x
CN(c1ccc(/C=C/c2ccccc2)cc1)P1(=O)NCCCO1 (stereo not drawn)	x	6%	44%
CC1CCN(S(=O)(=O)c2cnc(Cl)c(Br)c2)CC1	-31%	-4%	-15%
